# Shown are actives, neighbours in structure and some others; about 12% of the full set was active somewhere.
# WT yeast gro inh = growth inhibition of WT strain, primary screen, mitochondrial fusion inhibitor project, WT and mutant strains, chemical genetic; 190,000 compounds, 2.1% hits; inhibition, % at 10 µM; mitochondrial fusion phenotypic screen; AID 1362, 2008; in the data active = inhibition above about 58%; tested in S. cerevisiae
# Arbovirus inh = antivirals against arbovirus infection, primary screen, cell-based, full library, 10K replicate subset | arbovirus infection cell-based antiviral screen | 200,000 compounds, 0.37% hits | inhibition, % at 10 µM; in the data active = inhibition above about 30%
# CHOP inh = inhibitors of CHOP promoter induction, primary screen, cell-based, unfolded protein response, luciferase reporter; CHO-K1 CHOP-promoter luciferase, tunicamycin-induced, 15-18 h; 220,000 compounds, 3.8% hits; AID 2732, 2010; inhibition, % at 10 µM;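 active = compounds that reduced the stress-induced luciferase reporter signal by more than about 70% of percent inhibition, limit read from the data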;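 also: 0% = tunicamycin plus vehicle and 100% = wells without tunicamycin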
# L major viab = Leishmania major promastigote growth inhibition, primary screen; inhibition, % at 10 µM; 200,000 compounds, 9% hits; AID 1063, 2008; Leishmania major promastigotes, resazurin fluorescence viability; in the data active = inhibition above about 50%;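 also: promastigotes grown with compound for 44 hours at 28 °C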
# Numbers without * were called inactive; · = not tested or not shown.
SMILES,WT yeast gro inh,Arbovirus inh,CHOP inh,L major viab
O=C1c2ccccc2NC(c2cccnc2)N1c1ccccc1F (configuration not stated),-21,3,18,31
Cc1cccc(NC(=O)CSc2nnc(CNC(=O)c3ccc(S(=O)(=O)N(C)C)cc3)n2-c2ccccc2)c1,-6,-6,55,55*
O=C1/C(=N/n2cnnc2)c2ccccc2N1Cc1ccccc1,4,-8,39,85*
CC(C)C(NC(=O)CSCc1ccc([N+](=O)[O-])cc1)C(C)C,4,-2,9,7
CCOc1cc(/C=N/NC(=O)c2cccnc2)ccc1OCC(=O)N(C)C,9,19,-5,-10
Cc1ccc(NC(=O)c2cc(C)n(-c3ccccc3)c2C)cc1,41,-3,72*,0
O=C(Nc1ccccc1N1CCN(c2ccc(F)cc2)CC1)c1ccccc1,-16,-3,9,-5
c1coc(-c2nc3nc4ccccc4nc3n2-c2ccc3c(c2)OCCO3)c1,10,2,-13,84*
O=C(Nc1ccc(Oc2ccc(NC(=O)Nc3ccccc3Cl)cc2)cc1)Nc1ccccc1Cl,·,·,94*,·
COc1cc(CNCCc2ccc(S(N)(=O)=O)cc2)ccc1OCC(=O)NC1CCCCC1,5,-12,0,-3
Cc1c(Cl)cccc1-c1ccc(/C=N/n2cnnc2)o1,41,8,-3,69*
Cc1ccc(C(c2nnnn2CC2CCCO2)N2CCN(c3cccc(C)c3C)CC2)cc1 (configuration not stated),60*,-31,37,59*
Cc1ccccc1C(C(=O)NC1CCCCC1)N(C(=O)CNC(=O)c1ccco1)c1cccnc1 (configuration not stated),-6,-1,-1,-2
N/C(=N\OC(=O)/C=C/c1ccccc1)c1ccncc1,-1,4,-9,14
CN(C)S(=O)(=O)c1cc(NC(=O)CN2CCNC(=O)C2)ccc1Cl,-5,3,-1,60*
O=C(CNC(=O)c1cccc(F)c1)N/N=C/c1cccc([N+](=O)[O-])c1,-4,-2,35,81*
CCOc1cc(/C=C2/COc3ccccc3C2=O)ccc1OCC(=O)N(C)C,·,-22,-15,100*
CC1CCN(c2ccc(C(=O)NCc3ccco3)cc2[N+](=O)[O-])CC1,44,-14,8,50*
CCCn1c(SCC(=O)NC2CCCCC2C)n[nH]c1=O (configuration not stated),-3,4,-4,-5
COC(CN1C(=O)C(=O)/C(=C(/O)c2ccccc2)C1c1ccccn1)OC (configuration not stated),-13,-1,-20,-4
COc1cc2c(cc1OC)C(C)N(C(=S)NC(=O)c1ccccc1)CC2 (configuration not stated),-8,-2,-12,-5
CC(=O)Oc1ccc2ccccc2c1C(NC(=O)C(C)C)c1cccc([N+](=O)[O-])c1 (configuration not stated),23,5,48,99*
Cc1snc2sc(C(=O)c3ccc(Br)cc3)c(N)c12,4,-7,92*,-8
Cc1c(/C=N/NC(=O)c2ccc(O)cc2)c2ccccn2c1C(=O)c1ccc(F)cc1,-10,-3,23,92*
Clc1ccc(-c2c[n+](Cc3ccc(Cl)c(Cl)c3)c3n2CCC3)cc1,13,-21,-17,99*
SMILES,WT yeast gro inh,Arbovirus inh,CHOP inh,L major viab
CCCCCC1(C)NC(=S)N(c2ccccc2)N1 (configuration not stated),38,-20,-9,53*
COC(=O)CSc1nc(Cc2ccccc2)nc2ccccc12,-2,6,52,2
COc1ccc(C2=[N+]([O-])C(C)(C)N(O)C2C)cc1 (configuration not stated),-3,-1,-32,-4
Cc1cc(N/N=C/c2ccc3c(c2)OCO3)nc2ccccc12,·,·,43,·
CC(C)(C)c1ccc(OCCCNCc2ccccc2)cc1,87*,-35,95*,99*
CC[C@@H]1CC=C[C@H]2[C@H]1C(=O)N(Cc1ccccc1)[C@H]2c1ccc2ccccc2c1,·,·,31,·
CCN(CC)CCOC(=O)c1ccc(NC(=O)c2ccc(Cl)c(S(=O)(=O)N3CCCCCC3)c2)cc1,40,3,48,-3
Cc1nc(N)sc1C(=O)N1N=N1,·,·,1,·
O=C(Cn1cnc2ccccc2c1=O)Nc1nnc(SCc2ccc(Cl)cc2)s1,·,·,86*,·
Cc1ccc(C(=O)Nc2c(C)cc(-c3ccccc3)oc2=O)cc1,-1,-5,7,-1
Cc1sc2ncn3ncnc3c2c1C,18,9,90*,13
CCOC(=O)c1cnc(-n2nc(C)cc2C)nc1NC,-37,-6,-23,1
CC1CCCN(CCOc2ccc3ccccc3c2Br)C1 (configuration not stated),59,-19,-15,88*
CC1C(C#N)=C(N)OC2=C1C(=O)CC(c1ccccc1)C2 (configuration not stated),0,0,17,1
CC(=O)Nc1ccc(NC(=O)CN2CCN(c3cccc(C(F)(F)F)c3)CC2)cc1,5,-30,1,5
CC(C)(C)OC(=O)NC(CO)c1cn([C@@H](Cc2cc3ccccc3[nH]2)C(=O)N2CCN(C(=O)OC(C)(C)C)CC2)nn1 (some centres not stated),1,5,6,-5
CC(=O)N(/N=C/c1cccc(C)c1)c1nc(-c2ccc(Br)cc2)cs1,-22,13,95*,-4
CCOC(=O)C1=C(C)NC(C)=C(C(=O)OCC)C1c1nc2ccccc2[nH]1,6,1,·,3
O=C(Nc1cccc(S(=O)(=O)Nc2ccc(Cl)cc2)c1)c1ccc(Cl)nc1,14,-23,73*,21
NC(=O)/C(=C\c1ccccc1)NC(=O)/C=C/c1ccccc1,-15,-2,8,-8
COC(=O)Cc1c(O)ccn(Cc2cccc3ccccc23)c1=O,18,9,-7,-4
Cc1cccc(N2CCN(C(=O)Cn3c(=O)[nH]c4ccsc4c3=O)CC2C)c1 (configuration not stated),0,0,5,-2
COc1ccc(S(=O)(=O)Cc2ccc(C(=O)N3CCN(c4cccc(C)c4C)CC3)o2)cc1,44,-8,71*,-4
CCOC(=O)c1ccc(-n2c(C)nc3ccc(Br)cc3c2=O)cc1,·,·,11,·
Oc1ccc(/C=N/Nc2cc(N3CCCC3)nc(N3CCCC3)n2)cc1O,-26,-17,12,99*
Cc1ccc(SCc2cc(=O)[nH]c(Nc3nc(C)c4ccccc4n3)n2)cc1,21,-6,10,0
O=C(Nc1cccc(Cl)c1)C1C2CCC3C(CCC21)C3(Cl)Cl (configuration not stated),80*,-33,16,16
Cc1ccc(NC(=O)c2ccc3snnc3c2)cc1,-8,4,16,14
O=C(Nc1ccccc1N1CCOCC1)c1cccc(NS(=O)(=O)c2ccc(F)c(F)c2)c1,14,6,23,70*

# Screening data from PubChem.
